In paper PMC7862700, “An all-to-all approach to the identification of sequence-specific readers for epigenetic DNA modifications on cytosine”:

Assays:
Assay in all cases: DAPPL (digital affinity profiling via proximity ligation, sequencing); 10 mM Tris-HCl pH 7.5, 50 mM NaCl, 1 mM DTT, 4% glycerol, room temperature, 30 min; GST-TFs on glutathione beads, 16-mer random dsDNA library, 0.1% formaldehyde crosslink after washing; high values mean tight binding
Conditions in all cases: protein: recombinant; tags: N-terminal GST; dsDNA, one strand shown
ERF = biological target: T1, ERF (Homo sapiens, UniProt P50548 1-548)
T1 sequence: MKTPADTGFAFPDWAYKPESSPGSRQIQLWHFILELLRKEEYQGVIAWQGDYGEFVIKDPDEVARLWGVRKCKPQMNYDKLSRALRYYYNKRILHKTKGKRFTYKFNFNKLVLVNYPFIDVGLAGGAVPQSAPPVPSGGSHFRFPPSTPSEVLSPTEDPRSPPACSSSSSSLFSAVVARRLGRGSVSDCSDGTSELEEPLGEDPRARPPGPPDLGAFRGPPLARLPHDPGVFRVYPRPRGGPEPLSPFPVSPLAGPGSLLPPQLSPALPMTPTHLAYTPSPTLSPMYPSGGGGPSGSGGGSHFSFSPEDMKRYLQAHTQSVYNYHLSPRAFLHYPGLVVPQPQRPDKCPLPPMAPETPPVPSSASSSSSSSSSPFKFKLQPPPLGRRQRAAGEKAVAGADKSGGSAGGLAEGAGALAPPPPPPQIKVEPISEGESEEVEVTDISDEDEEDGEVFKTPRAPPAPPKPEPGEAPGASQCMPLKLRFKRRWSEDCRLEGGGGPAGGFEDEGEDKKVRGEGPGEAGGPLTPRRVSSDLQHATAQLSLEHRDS
Outline: (§1)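 Human transcription factors fused to GST were expressed in yeast, captured on glutathione beads, given DNA barcodes and pooled with a GST-only negative control. Pools were incubated with 200 nmole of a 16-mer random double-stranded DNA library in Tris/NaCl/DTT/glycerol buffer at room temperature for 30 min. They were then washed, crosslinked with 0.1% formaldehyde, proximity-ligated (BsaI/T4 ligase, 1 h, 37 °C), PCR-amplified and sequenced on an Illumina NextSeq500. Binding signal is each 6-mer's read frequency for a factor divided by its frequency for the GST control.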

ETV3L = biological target: T2, ETV3L (Homo sapiens, UniProt Q6ZN32 1-361)
T2 sequence: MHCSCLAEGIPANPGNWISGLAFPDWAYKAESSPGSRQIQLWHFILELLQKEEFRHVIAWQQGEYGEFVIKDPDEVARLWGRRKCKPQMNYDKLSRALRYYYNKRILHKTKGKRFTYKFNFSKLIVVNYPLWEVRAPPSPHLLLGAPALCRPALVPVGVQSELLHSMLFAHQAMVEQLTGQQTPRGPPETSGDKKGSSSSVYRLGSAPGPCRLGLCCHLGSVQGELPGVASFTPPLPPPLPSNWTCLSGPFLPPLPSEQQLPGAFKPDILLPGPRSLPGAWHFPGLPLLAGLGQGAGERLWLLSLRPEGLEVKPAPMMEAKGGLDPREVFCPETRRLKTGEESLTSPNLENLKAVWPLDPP
Outline: as §1

ETS2 = biological target: T3, ETS2 (Homo sapiens, UniProt P15036 1-469)
T3 sequence: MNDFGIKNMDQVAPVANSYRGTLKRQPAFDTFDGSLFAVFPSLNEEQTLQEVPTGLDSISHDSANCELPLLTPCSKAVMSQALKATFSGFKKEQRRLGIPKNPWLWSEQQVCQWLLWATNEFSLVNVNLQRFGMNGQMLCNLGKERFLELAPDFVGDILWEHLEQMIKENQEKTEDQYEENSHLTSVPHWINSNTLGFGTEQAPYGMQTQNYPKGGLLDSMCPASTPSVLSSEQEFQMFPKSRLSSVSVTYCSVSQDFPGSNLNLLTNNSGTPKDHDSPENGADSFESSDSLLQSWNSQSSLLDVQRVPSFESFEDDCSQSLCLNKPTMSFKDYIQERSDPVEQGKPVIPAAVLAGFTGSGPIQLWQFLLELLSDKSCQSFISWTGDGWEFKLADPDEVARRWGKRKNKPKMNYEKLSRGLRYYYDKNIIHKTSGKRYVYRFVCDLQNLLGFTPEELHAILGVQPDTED
Outline: as §1

SPDEF = biological target: T4, SPDEF (Homo sapiens, UniProt O95238 1-335)
T4 sequence: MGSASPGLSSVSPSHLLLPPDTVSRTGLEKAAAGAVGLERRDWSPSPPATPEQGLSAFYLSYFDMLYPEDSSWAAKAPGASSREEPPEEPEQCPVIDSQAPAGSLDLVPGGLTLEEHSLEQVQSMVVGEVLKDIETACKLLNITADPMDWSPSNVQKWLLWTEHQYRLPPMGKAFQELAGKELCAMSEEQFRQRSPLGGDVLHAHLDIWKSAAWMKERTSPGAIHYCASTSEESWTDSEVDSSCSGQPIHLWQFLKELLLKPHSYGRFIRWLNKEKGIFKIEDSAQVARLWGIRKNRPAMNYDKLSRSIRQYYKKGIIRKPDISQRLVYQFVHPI
Outline: as §1

ETV7 = biological target: T5, ETV7 (Homo sapiens, UniProt Q9Y603 1-341)
T5 sequence: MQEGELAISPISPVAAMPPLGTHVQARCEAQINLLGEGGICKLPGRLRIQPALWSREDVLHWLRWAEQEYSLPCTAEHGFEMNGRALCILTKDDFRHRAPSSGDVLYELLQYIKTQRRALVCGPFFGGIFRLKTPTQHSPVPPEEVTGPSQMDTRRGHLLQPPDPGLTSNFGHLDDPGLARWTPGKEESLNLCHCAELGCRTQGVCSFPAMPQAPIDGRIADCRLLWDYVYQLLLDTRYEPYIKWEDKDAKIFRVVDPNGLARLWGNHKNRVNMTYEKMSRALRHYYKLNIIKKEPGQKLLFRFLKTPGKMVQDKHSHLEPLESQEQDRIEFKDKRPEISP
Outline: as §1

ELF5 = biological target: T6, ELF5 (Homo sapiens, UniProt Q9UKW6-2 1-255)
T6 sequence: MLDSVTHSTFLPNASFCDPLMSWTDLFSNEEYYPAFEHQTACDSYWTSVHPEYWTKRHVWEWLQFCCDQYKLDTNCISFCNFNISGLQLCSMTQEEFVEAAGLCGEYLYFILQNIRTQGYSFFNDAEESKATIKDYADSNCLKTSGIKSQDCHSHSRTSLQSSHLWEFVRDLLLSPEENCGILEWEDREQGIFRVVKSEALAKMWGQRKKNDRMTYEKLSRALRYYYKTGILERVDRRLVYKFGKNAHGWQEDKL
Outline: as §1

ETV3 = biological target: T7, ETV3 (Homo sapiens, UniProt P41162-2 1-143)
T7 sequence: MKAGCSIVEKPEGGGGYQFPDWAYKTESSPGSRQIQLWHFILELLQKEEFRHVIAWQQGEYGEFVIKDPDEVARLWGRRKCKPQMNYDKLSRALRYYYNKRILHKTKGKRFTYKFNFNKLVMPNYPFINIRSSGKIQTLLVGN
Outline: as §1

ETV6 = ETV6 (Homo sapiens, UniProt P41212 1-452)
ETV6, sequence (P41212 whole entry): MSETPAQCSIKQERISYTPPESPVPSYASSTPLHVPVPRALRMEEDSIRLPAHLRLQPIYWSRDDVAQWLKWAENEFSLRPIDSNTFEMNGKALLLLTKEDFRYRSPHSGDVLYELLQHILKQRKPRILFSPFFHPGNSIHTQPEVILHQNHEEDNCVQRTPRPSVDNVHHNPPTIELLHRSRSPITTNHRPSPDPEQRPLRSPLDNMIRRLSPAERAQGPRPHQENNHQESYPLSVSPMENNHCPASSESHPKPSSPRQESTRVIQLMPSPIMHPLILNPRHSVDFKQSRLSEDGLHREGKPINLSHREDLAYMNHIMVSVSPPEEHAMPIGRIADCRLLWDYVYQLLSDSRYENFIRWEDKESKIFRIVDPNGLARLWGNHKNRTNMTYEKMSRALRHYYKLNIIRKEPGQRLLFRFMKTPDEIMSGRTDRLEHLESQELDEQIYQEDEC
Outline: as §1

Sequence | binding signal (ERF) | binding signal (ETV3L) | binding signal (ETS2) | binding signal (SPDEF) | binding signal (ETV7) | binding signal (ELF5) | binding signal (ETV3) | binding signal (ETV6)
TGCATA | 1.09 fold enrichment (6-mer frequency, TF over GST control) | 1.23 fold enrichment (6-mer frequency, TF over GST control) | 1.17 fold enrichment (6-mer frequency, TF over GST control) | 1.18 fold enrichment (6-mer frequency, TF over GST control) | 1.23 fold enrichment (6-mer frequency, TF over GST control) | 1.06 fold enrichment (6-mer frequency, TF over GST control) | 1.11 fold enrichment (6-mer frequency, TF over GST control) | 1.05 fold enrichment (6-mer frequency, TF over GST control)
TGCACT | 1.28 fold enrichment (6-mer frequency, TF over GST control) | 1.34 fold enrichment (6-mer frequency, TF over GST control) | 1.32 fold enrichment (6-mer frequency, TF over GST control) | 1.4 fold enrichment (6-mer frequency, TF over GST control) | 1.42 fold enrichment (6-mer frequency, TF over GST control) | 1.29 fold enrichment (6-mer frequency, TF over GST control) | 1.35 fold enrichment (6-mer frequency, TF over GST control) | 1.41 fold enrichment (6-mer frequency, TF over GST control)
ACGGCC | 1.02 fold enrichment (6-mer frequency, TF over GST control) | 1.13 fold enrichment (6-mer frequency, TF over GST control) | 1.1 fold enrichment (6-mer frequency, TF over GST control) | 1.17 fold enrichment (6-mer frequency, TF over GST control) | 1.13 fold enrichment (6-mer frequency, TF over GST control) | 1.02 fold enrichment (6-mer frequency, TF over GST control) | 1.13 fold enrichment (6-mer frequency, TF over GST control) | 1.08 fold enrichment (6-mer frequency, TF over GST control)
ATTGCT | 1.15 fold enrichment (6-mer frequency, TF over GST control) | 1.25 fold enrichment (6-mer frequency, TF over GST control) | 1.23 fold enrichment (6-mer frequency, TF over GST control) | 1.17 fold enrichment (6-mer frequency, TF over GST control) | 1.43 fold enrichment (6-mer frequency, TF over GST control) | 1.18 fold enrichment (6-mer frequency, TF over GST control) | 1.11 fold enrichment (6-mer frequency, TF over GST control) | 1.15 fold enrichment (6-mer frequency, TF over GST control)
GCTTAT | 1.31 fold enrichment (6-mer frequency, TF over GST control) | 1.23 fold enrichment (6-mer frequency, TF over GST control) | 1.36 fold enrichment (6-mer frequency, TF over GST control) | 1.43 fold enrichment (6-mer frequency, TF over GST control) | 1.43 fold enrichment (6-mer frequency, TF over GST control) | 1.15 fold enrichment (6-mer frequency, TF over GST control) | 1.2 fold enrichment (6-mer frequency, TF over GST control) | 1.23 fold enrichment (6-mer frequency, TF over GST control)
CACATA | 1.17 fold enrichment (6-mer frequency, TF over GST control) | 1.19 fold enrichment (6-mer frequency, TF over GST control) | 1.1 fold enrichment (6-mer frequency, TF over GST control) | 1.11 fold enrichment (6-mer frequency, TF over GST control) | 1.03 fold enrichment (6-mer frequency, TF over GST control) | 1.05 fold enrichment (6-mer frequency, TF over GST control) | 1.09 fold enrichment (6-mer frequency, TF over GST control) | 1.1 fold enrichment (6-mer frequency, TF over GST control)
TGCACA | 1.22 fold enrichment (6-mer frequency, TF over GST control) | 1.13 fold enrichment (6-mer frequency, TF over GST control) | 1.06 fold enrichment (6-mer frequency, TF over GST control) | 1.21 fold enrichment (6-mer frequency, TF over GST control) | 1.02 fold enrichment (6-mer frequency, TF over GST control) | 1.07 fold enrichment (6-mer frequency, TF over GST control) | 1.18 fold enrichment (6-mer frequency, TF over GST control) | 1.06 fold enrichment (6-mer frequency, TF over GST control)
GAAGAA | 1.02 fold enrichment (6-mer frequency, TF over GST control) | 1.18 fold enrichment (6-mer frequency, TF over GST control) | 1.16 fold enrichment (6-mer frequency, TF over GST control) | 1.09 fold enrichment (6-mer frequency, TF over GST control) | 1.16 fold enrichment (6-mer frequency, TF over GST control) | 1.27 fold enrichment (6-mer frequency, TF over GST control) | 1.12 fold enrichment (6-mer frequency, TF over GST control) | 1.18 fold enrichment (6-mer frequency, TF over GST control)
TCCACG | 1.03 fold enrichment (6-mer frequency, TF over GST control) | 1.18 fold enrichment (6-mer frequency, TF over GST control) | 1.09 fold enrichment (6-mer frequency, TF over GST control) | 1.1 fold enrichment (6-mer frequency, TF over GST control) | 1.06 fold enrichment (6-mer frequency, TF over GST control) | 1.04 fold enrichment (6-mer frequency, TF over GST control) | 1.01 fold enrichment (6-mer frequency, TF over GST control) | 1.06 fold enrichment (6-mer frequency, TF over GST control)
